According to PubChem BioAssay (NCI):
This is part of a sample that, as a whole, favours compounds with a hit. Of some 79,000 tested, about 15% had one in any assay. The source made the active and inactive calls. Rule as the data show it: active = growth inhibition above about 70%; inactive = the rest.

Experiments:
[1] = NCI Yeast Anticancer Drug Screen. Data for the rad52 strain (AID 147);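 also: 0% = growth of vehicle-treated control cultures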; settings: S. cerevisiae rad52 mutant growth inhibition, hits give high values
In short: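 Vehicle-treated cultures served as the reference for growth inhibition of compound-exposed yeast bearing a DNA repair mutation.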

[2] = NCI Yeast Anticancer Drug Screen. Data for the wt1 strain (AID 149);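 also: 0% = growth of vehicle-treated wt1 cultures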; settings: S. cerevisiae wt1 strain (SPY 50644) growth inhibition, hits give high values
In short: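 Using yeast strain wt1, compound-induced growth inhibition was determined against vehicle-treated cultures.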

[3] = NCI Yeast Anticancer Drug Screen. Data for the rad50EPP+ strain (AID 151);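 also: 0% = growth of vehicle-treated control cultures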; settings: S. cerevisiae rad50 mutant strain, hits give high values
In short: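 In this screen, rad50EPP+ yeast were exposed to compounds. Growth inhibition was scored against vehicle-treated controls.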

[4] = NCI Yeast Anticancer Drug Screen. Data for the mgt1 strain (AID 153); settings: S. cerevisiae mgt1 mutant growth inhibition, hits give high values
In short: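 mgt1 strain exposed; growth vs vehicle control recorded as inhibition.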

[5] = NCI Yeast Anticancer Drug Screen. Data for the rad50 strain (AID 155);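 also: 0% = growth of vehicle-only cultures of the same strain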; settings: S. cerevisiae rad50 strain growth inhibition, hits give high values
In short: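 Relative growth inhibition (compound vs vehicle) was measured in yeast with a defined repair-gene alteration.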

[6] = NCI Yeast Anticancer Drug Screen. Data for the mec2-1 strain (AID 157); settings: S. cerevisiae mec2-1 strain, hits give high values
In short: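 Vehicle-treated cultures served as reference for growth inhibition of compound-exposed mec2-1 yeast.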

[7] = NCI Yeast Anticancer Drug Screen. Data for the rad14 strain (AID 159);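 also: 0% = growth of vehicle-treated control cultures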; settings: S. cerevisiae rad14 strain growth inhibition, hits give high values
In short: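 Screen for anticancer potential: a yeast strain altered in DNA damage repair is grown with compound, and reduced growth is quantified against vehicle controls.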

[8] = NCI Yeast Anticancer Drug Screen. Data for the sgs1 mgt1 strain (AID 161);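 also: 0% = growth of cultures given vehicle only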; settings: S. cerevisiae sgs1 mgt1 strain, hits give high values
In short: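 Genetically altered yeast, compound exposure, growth inhibition relative to vehicle.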

[9] = NCI Yeast Anticancer Drug Screen. Data for the CLN2oe strain (AID 163);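 also: 0% = growth of vehicle-only control cultures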; settings: S. cerevisiae CLN2oe strain, hits give high values
In short: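 Inhibition relative to vehicle-treated yeast is reported. Cells: strain with genetic alteration in cell-cycle control, grown with compound.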

[10] = NCI Yeast Anticancer Drug Screen. Data for the cln2 rad14 strain (AID 165);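 also: 0% = growth equal to vehicle treated cultures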; settings: S. cerevisiae cln2 rad14 strain, hits give high values
In short: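 Each compound was tested on cln2 rad14 yeast. Inhibition of growth was calculated against vehicle-exposed controls.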

[11] = NCI Yeast Anticancer Drug Screen. Data for the bub3 strain (AID 167); settings: S. cerevisiae bub3 mutant strain, hits give high values
In short: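 Screening used yeast with an engineered genetic alteration affecting cell cycle control. Compound-exposed cultures were compared with vehicle cultures, and reduced growth was taken as inhibition.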

[12] = NCI Yeast Anticancer Drug Screen. Data for the wt2 strain (AID 169);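 also: 0% = growth of vehicle-treated yeast cultures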; settings: S. cerevisiae wt2 strain growth inhibition, hits give high values
In short: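 Inhibition of yeast growth was determined after compound treatment, normalised to controls receiving only vehicle.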

[13] = NCI Yeast Anticancer Drug Screen. Data for the mlh1 strain (AID 171);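 also: 0% = growth of vehicle-treated control cultures of the same strain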; settings: S. cerevisiae mlh1 strain growth inhibition, hits give high values
In short: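 Vehicle-normalised growth inhibition of a repair- or checkpoint-altered yeast strain following compound treatment.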

[14] = NCI Yeast Anticancer Drug Screen. Data for the sgs1 strain (AID 173);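 also: 0% = growth of vehicle-only control cultures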; settings: S. cerevisiae sgs1 mutant, hits give high values
In short: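 Screen format: yeast with repair or checkpoint alterations, compound exposure, growth read relative to vehicle.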

[15] = NCI Yeast Anticancer Drug Screen. Data for the mlh1 rad18 strain (AID 175); settings: S. cerevisiae mlh1 rad18 strain growth inhibition, hits give high values
In short: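 Vehicle-treated cultures served as the reference for growth inhibition in a yeast strain carrying DNA damage repair alterations exposed to each compound.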

[16] = at 5.0 µM (retest, dose inferred, filed as 0.5)
[17] = at 50.0 µM (retest, dose inferred, filed as 5.0)

Measured: growth inhibition

O=C(O)C1CCCCC1c1c2ccc(=O)cc-2oc2cc(O)ccc12 (stereo unspecified)
inactive: [1]; at 1.2 µM 2% | [1]; at 3.7 µM -3% | [1]; at 11.0 µM 1% | [1]; at 33.0 µM 39% | [2]; at 1.2 µM -24% | [2]; at 3.7 µM -19% | [2]; at 11.0 µM -21% | [2]; at 33.0 µM 12% | [3]; at 1.2 µM 11% | [3]; at 3.7 µM 16% | [3]; at 11.0 µM 16% | [3]; at 33.0 µM 22% | [3]; at 100.0 µM 38% | [4]; at 1.2 µM 15% | [4]; at 3.7 µM 16% | [4]; at 11.0 µM 21% | [4]; at 33.0 µM 46% | [5]; at 1.2 µM 16% | [5]; at 3.7 µM 19% | [5]; [16] 52% | [5]; at 11.0 µM 9% | [5]; at 33.0 µM 28% | [6]; at 1.2 µM -3% | [6]; at 3.7 µM -1% | [6]; [16] 59% | [6]; at 11.0 µM 3% | [6]; at 33.0 µM 17% | [7]; at 1.2 µM -21% | [7]; at 3.7 µM -20% | [7]; at 11.0 µM -18% | [7]; at 33.0 µM 0% | [8]; [16] 10% | [9]; at 1.2 µM 13% | [9]; at 3.7 µM 14% | [9]; at 11.0 µM 12% | [9]; at 33.0 µM 37% | [10]; [16] 43% | [11]; at 1.2 µM 14% | [11]; at 3.7 µM 22% | [11]; [16] 44% | [11]; at 11.0 µM 27% | [11]; at 33.0 µM 55% | [12]; at 1.2 µM -20% | [12]; at 3.7 µM -18% | [12]; at 11.0 µM -7% | [12]; at 33.0 µM 15% | [13]; at 1.2 µM -26% | [13]; at 3.7 µM -21% | [13]; at 11.0 µM -16% | [13]; at 33.0 µM -1% | [14]; at 1.2 µM -17% | [14]; at 3.7 µM -15% | [14]; at 11.0 µM -15% | [14]; at 33.0 µM 13% | [15]; [16] 47%
active: [1]; at 100.0 µM 93% | [2]; at 100.0 µM 91% | [4]; at 100.0 µM 95% | [5]; [17] 95% | [5]; at 50.0 µM 86.3% | [5]; at 100.0 µM 90% | [6]; [17] 94% | [6]; at 50.0 µM 86.8% | [6]; at 100.0 µM 92% | [7]; at 100.0 µM 92% | [8]; [17] 77% | [8]; at 50.0 µM 89.5% | [9]; at 100.0 µM 94% | [10]; [17] 87% | [10]; at 50.0 µM 86.4% | [11]; [17] 88% | [11]; at 50.0 µM 86.7% | [11]; at 100.0 µM 92% | [12]; at 100.0 µM 94% | [13]; at 100.0 µM 86% | [14]; at 100.0 µM 91% | [15]; [17] 93% | [15]; at 50.0 µM 81.5%

Cc1ccc(S(=O)(=O)N/N=C/C(Br)=C(/Br)C(=O)O)cc1
active: [1]; at 11.0 µM 86% | [1]; at 33.0 µM 95% | [1]; at 100.0 µM 89% | [2]; at 33.0 µM 91% | [3]; at 11.0 µM 80% | [3]; at 33.0 µM 96% | [3]; at 100.0 µM 82% | [4]; at 11.0 µM 79% | [4]; at 33.0 µM 98% | [4]; at 100.0 µM 89% | [5]; at 11.0 µM 86% | [5]; at 33.0 µM 97% | [5]; [17] 79% | [5]; at 100.0 µM 95% | [6]; at 33.0 µM 96% | [6]; at 100.0 µM 70% | [7]; at 33.0 µM 97% | [7]; at 100.0 µM 95% | [11]; at 33.0 µM 93% | [11]; at 100.0 µM 82% | [12]; at 33.0 µM 99% | [12]; at 100.0 µM 98% | [13]; at 11.0 µM 79% | [13]; at 33.0 µM 98% | [13]; at 100.0 µM 89% | [14]; at 33.0 µM 95% | [14]; at 100.0 µM 77% | [15]; at 50.0 µM 91.9%
inactive: [1]; at 1.2 µM 31% | [1]; at 3.7 µM 59% | [2]; at 1.2 µM 29% | [2]; at 3.7 µM 28% | [2]; at 11.0 µM 43% | [2]; at 100.0 µM 41% | [3]; at 1.2 µM 28% | [3]; at 3.7 µM 46% | [4]; at 1.2 µM 35% | [4]; at 3.7 µM 48% | [5]; at 1.2 µM 41% | [5]; at 3.7 µM 61% | [5]; [16] 38% | [5]; at 50.0 µM 57.8% | [6]; at 1.2 µM 20% | [6]; at 3.7 µM 35% | [6]; [16] -11% | [6]; at 11.0 µM 57% | [6]; [17] 10% | [6]; at 50.0 µM 43.8% | [7]; at 1.2 µM 14% | [7]; at 3.7 µM 28% | [7]; at 11.0 µM 50% | [8]; [16] 1% | [8]; [17] 43% | [8]; at 50.0 µM 62.8% | [9]; at 1.2 µM 3% | [9]; at 3.7 µM 8% | [9]; at 11.0 µM 21% | [9]; at 33.0 µM 54% | [9]; at 100.0 µM 43% | [10]; [16] 24% | [10]; [17] 42% | [10]; at 50.0 µM 25.2% | [11]; at 1.2 µM -5% | [11]; at 3.7 µM 1% | [11]; [16] -27% | [11]; at 11.0 µM 49% | [11]; [17] 37% | [11]; at 50.0 µM 64.2% | [12]; at 1.2 µM -3% | [12]; at 3.7 µM 10% | [12]; at 11.0 µM 48% | [13]; at 1.2 µM 35% | [13]; at 3.7 µM 48% | [14]; at 1.2 µM 28% | [14]; at 3.7 µM 38% | [14]; at 11.0 µM 56% | [15]; [16] 25% | [15]; [17] 69%
